Consider 31 compounds from PubChem BioAssay (NCI).

SMILES strings stand for the structures. About 83,000 compounds went through this panel and 20% of them were active in at least one assay; those are over-represented in the sample as a whole.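 Compound tested at a single concentration for 48 hours in 96-well plates; a percent growth value below 10 was scored as active.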 Unmarked numbers belong to inactive results. Calls of active or inactive are those of the source.

What all share (assay): NCI-60 one-dose screen, 48 h (100 = growth as untreated, 0 = no growth, -100 = all killed)
What all share (settings): 10 µM unless noted

Assay [1] relates to T-47D breast.
Assay [2] deals with BT-549 breast.
Assay [3] concerns MDA-MB-435 melanoma.
The subject of assay [4] is SW-620 colon.
Assay [5] deals with MCF7 breast.
Assay [6] concerns HCT-116 colon.
Assay [7] deals with HCC-2998 colon.
The test system of assay [8] is KM12 colon.

In the case of `CCCCCCCCCCCCCOC(=O)c1c(C)[nH]c(/C=C2\N=C(c3ccc[nH]3)C=C2OC)c1C`, the growth was 27.2% in assay [1]; 51.5% in assay [2]; 19.2% in assay [3]; 3.08% (active) in assay [4]; 12.2% in assay [5]; 11.3% in assay [6]. In assay [7], the growth was 22.8%.
`CCOC(=O)c1c(C)c2c(n1Cc1ccccc1)CSCC2=O`: the growth in assay [1] was 1.4% [100 µM] (active); in assay [2], -25.9% [100 µM] (active); in assay [3] it was -9.11% [100 µM] (active); in assay [4], 16.7% [100 µM]; in assay [5], -12.8% [100 µM] (active); in assay [6], -17.5% [100 µM] (active). In addition, the results for the growth in assay [7] and in assay [8] were 17% [100 µM] and -4.25% [100 µM] (active), respectively.
As for `C[n+]1ccc(CCc2c[nH]c3ccccc23)cc1`, the growth in assay [1] is 72.6%; in assay [2], 98.2%; in assay [3] it was 104%; in assay [4], 100%; in assay [5], 93.2%; in assay [6], 97.2%. Also, the growth in assay [7] is 92.6%.
On to `Cc1ccc2nc(/C(C#N)=C(/CCCO)NC(Cc3ccccc3)C(=O)OCc3ccccc3)[nH]c(=O)c2c1` (centres undefined), for which the growth was 93% in assay [1]; 94.2% in assay [2]; 89.5% in assay [3]; 110% in assay [4]; 99.8% in assay [5]; 96.9% in assay [6]. For the same compound, the growth in assay [7] was -12.5% (active).
For the compound `CCNC(=O)Oc1ccc(/C(=C(/C)Cc2ccc(OC)cc2)c2ccc(OCCN3CCCCC3)cc2)cc1`, the growth in assay [1] was 42.5%; in assay [2] it was 92.5%; in assay [3] it was 68.1%; in assay [4], 77.8%; in assay [5] it was 29.9%; in assay [6], 49.2%. The growth in assay [7] was 67.9%.
On to `Nc1c(C(=O)Nc2cccc(Cl)c2)sc2nc3c(cc12)CCCC3`, for which the growth is 80.8% in assay [1]; 93.1% in assay [2]; 34.4% in assay [3]; 92.3% in assay [4]; 71.6% in assay [5]; 91.6% in assay [6]. Further, the figures for the growth in assay [7] and in assay [8] were 91.4% and 77.6%, respectively.
Turning to `O=[N+]([O-])c1cc(NS(=O)(=O)c2ccccc2)ccc1NS(=O)(=O)c1ccccc1`, the growth was 104% in assay [1]; 74.9% in assay [2]; 123% in assay [3]; 84.4% in assay [4]; 112% in assay [5]; 87.1% in assay [6]. Besides, the growth was 99.3% in assay [7] and 103% in assay [8].
Take `N#Cc1cncc(-c2ccc3ncnc(Nc4cccc(Cl)c4)c3c2)c1`: the growth was 56.4% in assay [1]; 69.7% in assay [2]; 93.4% in assay [3]; 97.6% in assay [4]; 75.9% in assay [5]; 36.6% in assay [6]. Moreover, the growth in assay [7] is 88.4%; in assay [8], 90.2%.
On to `CCN1CCN(CCNc2nccc(-c3c(-c4ccc(F)c(OC)c4)nc4sccn34)n2)S1(=O)=O`, for which the growth in assay [1] was 87.3%; in assay [2] it was 93.2%; in assay [3], 26.6%; in assay [4], 87.4%; in assay [5], 50%; in assay [6], 44.5%. Further, the figures for the growth in assay [7] and in assay [8] were 89% and 74.2%, respectively.
On to `COc1ccc(Cn2cc(C(=O)N=Nc3c(O)[nH]c4c(C)cccc34)nn2)cc1`, for which the growth is 81% in assay [1]; 103% in assay [2]; 82% in assay [3]; 57.5% in assay [4]; 84.9% in assay [5]; 7.11% (active) in assay [6]. Besides, the growth in assay [7] is 101%; in assay [8] it was 95.6%.
`COc1ccc(-c2nc(-c3cn(C)c4ncccc34)cs2)cc1`: the growth in assay [1] is -6.67% [100 µM] (active); in assay [2], -30.1% [100 µM] (active); in assay [3], -43.6% [100 µM] (active); in assay [4], 10.8% [100 µM]; in assay [5], -17.8% [100 µM] (active); in assay [6] it was -75.3% [100 µM] (active). Besides, the growth in assay [7] is -9.69% [100 µM] (active); in assay [8] it was 3.74% [100 µM] (active).
As for `CCN1C(=O)N(CC)C2C1NN=c1s/c(=C3\C(=O)N(CCC(C)C)c4ccccc43)c(=O)n12` (centres undefined), the growth in assay [1] is 80.2%; in assay [2] it was 11.6%; in assay [3], -31.3% (active); in assay [4], 31.7%; in assay [5] it was 14.9%; in assay [6], 10.6%. Further, the growth is 11.6% in assay [7] and 17.6% in assay [8].
As to `O=C(CN1CCCCCC1)Nc1nc2ccc(NCc3ccc(Cl)cc3)cc2s1`, the growth was 94.7% in assay [1]; 92.6% in assay [2]; 100% in assay [3]; 97.9% in assay [4]; 84.9% in assay [5]; 75.8% in assay [6]. Also, the values for the growth in assay [7] and in assay [8] were 114% and 96.6%, respectively.
In the case of `Cc1cccc(Oc2ccc(Nc3ncnc4ccc(NC(=O)CN5CCN(C)CC5)cc34)cc2Cl)c1`, the growth is 7.58% (active) in assay [1]; 70.3% in assay [2]; -67.8% (active) in assay [3]; 3.68% (active) in assay [4]; 7.21% (active) in assay [5]; 12.3% in assay [6]. Further, the growth is 19.3% in assay [7] and 30.7% in assay [8].
`FC(F)(F)c1ccc(Cn2cc(CSc3nc4ccccc4s3)nn2)cc1`: the growth in assay [1] is 90%; in assay [2], 92.3%; in assay [3], 101%; in assay [4], 98.1%; in assay [5], 92.8%; in assay [6], 98.2%. In addition, the growth in assay [7] was 104%; in assay [8], 99%.
As to `CCOc1cccc(/C=N/NC(=O)c2cccc(Nc3ccnc(C(F)(F)F)c3)c2)c1O`, the growth is 27.6% in assay [1]; 48.5% in assay [2]; 34.4% in assay [3]; 36.6% in assay [4]; 17.4% in assay [5]; 13% in assay [6]. Besides, the growth in assay [7] is 43.5%; in assay [8], 38.9%.
Turning to `COc1cccc(/C=N/NC(=O)c2ccccc2N2CCCC2)c1O`, the growth was 24.7% in assay [1]; 17.8% in assay [2]; 85.5% in assay [3]; 45.3% in assay [4]; 5.29% (active) in assay [5]; 4.81% (active) in assay [6]. Further, the growth is 51.8% in assay [7] and 46.5% in assay [8].
Take `CSc1nc(C)c([N+](=O)[O-])c(N)n1`: the growth in assay [1] was 107%; in assay [2], 98.9%; in assay [3], 107%; in assay [4] it was 104%; in assay [5] it was 94.3%; in assay [6], 91.1%. Also, the growth in assay [7] is 114%; in assay [8], 99.5%.
For the compound `O=C1Nc2ccccc2/C1=C/c1cccn1C(=O)c1ccc(Cl)s1`, the growth in assay [1] was -31.3% (active); in assay [2], 65%; in assay [3], 89.8%; in assay [4], 56.4%; in assay [5], 12.3%; in assay [6], 34.6%. The figures for the growth in assay [7] and in assay [8] were 54.4% and 4.36% (active), respectively.
On to `CCOC(=O)CC1CSC(Nc2ccccc2)=N1` (centres undefined), for which the growth in assay [1] is 87.9%; in assay [2], 114%; in assay [3], 105%; in assay [4], 108%; in assay [5] it was 89.7%; in assay [6], 107%. Besides, the growth in assay [7] is 102%; in assay [8] it was 99%.
`O=C(C1CCCCC1)[C@@H]1[C@]2(C(=O)NC3CCCCC32)[C@@H]2CCCN2[C@@]12C(=O)NC1CCC(Cl)CC12` (some centres undefined): the growth in assay [1] is -69% [100 µM] (active); in assay [2], -91.6% [100 µM] (active); in assay [3], -91% [100 µM] (active); in assay [4] it was -89.6% [100 µM] (active); in assay [5], -51.4% [100 µM] (active); in assay [6] it was -91.2% [100 µM] (active). The growth in assay [7] was -84.8% [100 µM] (active); in assay [8] it was -86% [100 µM] (active).
Regarding `O=C(CI)NC(=O)NC(=O)NCc1ccccc1`, the growth in assay [1] is 18.8%; in assay [2], 37.2%; in assay [3], 21%; in assay [4] it was 25.2%; in assay [5] it was 12%; in assay [6], 13.3%. Moreover, the growth was 95.3% in assay [7] and 88.6% in assay [8].
Take `N[C@H]1CCC[C@@H]1NCCCCN1C(=O)c2cccc3cc([N+](=O)[O-])cc(c23)C1=O`: the growth in assay [1] was 57.5%; in assay [2], 68.3%; in assay [3], 53.2%; in assay [4] it was 26.7%; in assay [5], 19.7%; in assay [6], 9.25% (active). Moreover, the growth was 51.9% in assay [7] and 36.6% in assay [8].
On to `COc1cc(-c2nc3c(ncc4ccc(=O)n(-c5ccccc5)c43)s2)cc(OC)c1OC`, for which the growth is 37.9% in assay [1]; 61.8% in assay [2]; 81% in assay [3]; 89.4% in assay [4]; 55.1% in assay [5]; 79.6% in assay [6]. The figures for the growth in assay [7] and in assay [8] were 85% and 79.3%, respectively.
On to `O=C(Nc1ccccc1[N+](=O)[O-])c1ccc(Cl)c(Cl)c1`, for which the growth is 54.9% in assay [1]; 85.6% in assay [2]; 102% in assay [3]; 97.9% in assay [4]; 52% in assay [5]; 95% in assay [6]. Besides, the growth was 110% in assay [7] and 96.8% in assay [8].
Turning to `Cc1ccccc1Nc1cc(O)c2c(=O)cc(-c3ccccc3)oc2c1`, the growth in assay [1] is 36.5%; in assay [2], 47.1%; in assay [3], 1.9% (active); in assay [4] it was 21%; in assay [5], 15.5%; in assay [6] it was 15.2%. In addition, the growth is 76.7% in assay [7] and 36.4% in assay [8].
Regarding `O=S(=O)(Nc1cc(Sc2cccc3cccnc23)c(O)c2ccccc12)c1ccccc1`, the growth in assay [1] was -26% (active); in assay [2], 31.4%; in assay [3], 11.3%; in assay [4], -67.8% (active); in assay [5], -54.6% (active); in assay [6] it was -15.2% (active). Further, the growth is 36.9% in assay [7] and 13.6% in assay [8].
Consider `N#CSc1c[nH]c2cccc(/C=C/C(=O)/C=C(O)/C=C/c3cccc4[nH]cc(SC#N)c34)c12`, for which the growth in assay [1] is -10.5% (active); in assay [2], -23.7% (active); in assay [3], -83.8% (active); in assay [4], -43% (active); in assay [5] it was -41.6% (active); in assay [6], -92% (active). Also, the growth in assay [7] is -57.8% (active); in assay [8], -16.9% (active).
On to `Cc1ccc(CNc2ccc3nc(CCC(C)C)[nH]c3c2)cc1`, for which the growth in assay [1] was 84.4%; in assay [2] it was 93.4%; in assay [3] it was 97.2%; in assay [4] it was 91.9%; in assay [5], 89.2%; in assay [6] it was 80.4%. The growth in assay [7] is 111%; in assay [8], 96.2%.
In the case of `CCCCNC(=O)Oc1ccc(/C(=C(/C)Cc2ccc(OC)cc2)c2ccc(OCCN3CCCCC3)cc2)cc1`, the growth in assay [1] was 37.9%; in assay [2], 81.9%; in assay [3], 67.8%; in assay [4], 77.4%; in assay [5], 26.9%; in assay [6], 41.8%. Moreover, the figures for the growth in assay [7] and in assay [8] were 75.5% and 73.6%, respectively.
Turning to `CN1CCN(C(=S)SCCCCOc2cc(=O)oc3ccccc23)CC1`, the growth in assay [1] was 55.6%; in assay [2], 81.3%; in assay [3], 96.7%; in assay [4] it was 100%; in assay [5], 78.6%; in assay [6], 86.8%. For the same compound, the growth in assay [7] was 98.1%; in assay [8] it was 85.4%.
